Measured values from PubChem BioAssay (NCI).
Values joined by “and” are separate entries in the source; they are usually repeats but may differ in a detail not shown here. Equal entries are not always repeated. Compounds without any hit were thinned out: in the full panel of roughly 83,000, 20% have a hit.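 For each line, cells grew in 96-well plates with the test compound present at a single concentration for 48 hours.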 Values without a mark were called inactive. Active and inactive are the calls of the source. How the source made its calls: active means growth percent below 10; inactive means the rest.

test system: HL-60(TB) leukemia; test: NCI-60 one-dose screen, 48 h (100 = growth as untreated, 0 = no growth, -100 = all killed); details: 10 µM unless noted

SMILES	growth
CCc1c(C(=O)N[C@@H]2c3cc(Cl)ccc3CC[C@@H]2O)[nH]c(C)c1C(C)=O	103%
Cn1c2c(c3ccc(Cl)cc31)-n1cccc1C2=O	64.9%
CNC(=S)Sc1ccc([N+](=O)[O-])cc1[N+](=O)[O-]	-14.6% (active)
CCCCN(CCCC)CC(O)CN(CC)CC (stereo not given)	108%
O=C1N/C(=N/O)S/C1=C/c1cn(-c2ccccc2)nc1-c1ccccc1	117%
C[C@@H](Oc1cc(C(=O)Nc2ccc(C(=O)N3CCN(C)CC3)cc2)nnc1N)c1c(Cl)ccc(F)c1Cl	88.3%
Cc1nn(-c2nc3ccccc3[nH]2)c2c1C(c1ccc(OCc3ccc(F)cc3)cc1)CC(=O)N2 (stereo not given)	75.8%
C/C(Cc1ccc(Cl)cc1)=C(/c1ccc(Cl)cc1)c1ccc(OCCN(C)C)cc1	-10.1% (active)
C[C@@H]1CCC[C@H]1CC(N)C(=O)O (stereo not given in full)	112%
COC1(OC)N=C(N)C2(C#N)C3(C(=O)Nc4ccccc43)C12C#N (stereo not given)	72.5%
CC(C)=C1C=C2CC[C@@H]3[C@](C)(CCC[C@@]3(C)C(=O)O)[C@H]2CC1	105%
CCCCCN(CCCCC)CC(O)c1cc2c(c3ccccc13)CCCC2 (stereo not given)	18.6% and 58.1%
CN(C)CCCn1c2c(c3cc(-c4cccc(S(N)(=O)=O)c4)ccc3c1=O)C(=O)c1ccccc1-2	93.2%
O=c1c(N=Nc2nccs2)c(-c2ccccc2)[nH]n1-c1nc(-c2ccccc2)cs1	15.8%
COc1cc2c(c(OC)c1OC)-c1ccc(OC)c(=O)cc1[C@@H](NC(=O)CCl)CC2	-7.51% (active)
O=C1CCC(NC(=S)Nc2ccccc2)N1 (stereo not given)	99.2%
c1ccc2c(N3CCCCC3)ncnc2c1	51.5%
CC[C@@]1(O)C(=O)OCc2c1cc1n(c2=O)Cc2c-1nc1ccccc1c2/C=N/OC(C)(C)C	-29% (active)
CCN(CC)CCNC(=O)c1cn2ncnc(Oc3ccc(NC(=O)Nc4ccc(Cl)c(C(F)(F)F)c4)cc3)c2c1C	-40.8% (active)
CC(=O)CC(c1ccc([N+](=O)[O-])cc1)c1c(O)c2ccccc2oc1=O (stereo not given)	97%
Nc1nc2c(nnn2C2CC(O)C(CO)O2)c(=O)[nH]1 (stereo not given)	28.4%
CCOC(=O)C(C)(CSSCC(C)(NC(=O)c1ccc2ccccc2c1)C(=O)OCC)NC(=O)c1ccc2ccccc2c1 (stereo not given)	98.8%
Nc1ccc2c(O)cc(S(=O)(=O)O)cc2c1	89.8% and 67%
C=C1C(=O)O[C@H]2[C@H]1CC/C(C(=O)NCCOCCOCC(=O)Nc1ccc(OC)c(C(N)=O)c1O)=C\CC[C@@]1(C)O[C@@H]21	81.3%
O=C(CCc1nnc2sc(-c3ccc(Cl)cc3Cl)nn12)c1nc2ccccc2[nH]1	3.48% (active)
